{"source": "PubChem BioAssay (NCATS)", "key": {"[1]": {"target": "Luciferin 4-monooxygenase (Photinus pyralis) (UniProt P08659)", "experiment": "Primary firefly luciferase (FLuc) qHTS assay for identification of artifact compounds. (AID 1845220); further: nearly all actives have a fitted effect of over 60% in size; on activity change, negative = inhibition: series mostly up to about 54 µM", "method_in_brief": "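D-luciferin and ATP (10 uM each, final) in Tris acetate buffer pH 7.6 were incubated with compounds for 15 min at room temperature. The reaction was started with 10 nM Photinus pyralis luciferase and luminescence read after 5 min. Percent inhibition was fitted to a 4-parameter Hill equation.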"}, "[2]": {"experiment": "Primary fluorescence-based thiol-reactive (MSTI) qHTS assay for identification of artifact compounds. (AID 1845221); further: nearly all actives have a fitted effect of over 65% in size; further: potency means the concentration at half of the fitted maximal effect;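 on activity change, negative = thiol reactive: series mostly up to about 54 µM; thiol-reactive compounds lower the probe fluorescence signal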", "method_in_brief": "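One-hour, room-temperature, dark incubation of compound with 4 uM MSTI in PBS (pH 7.4, 2% DMSO) precedes a fluorescence read at 525 nm excitation, 598 nm emission; Hill-equation fitting yields concentration-response values.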"}, "[3]": {"system": "Nanoluciferase (engineered Oplophorus gracilirostris luciferase)", "experiment": "Primary Nanoluciferase (NLuc) qHTS assay for identification of artifact compounds. (AID 1845222); further: potency means the concentration at half of the fitted maximal effect; on activity, negative = inhibition: series mostly up to about 54 µM", "method_in_brief": "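Diluted conditioned medium from NLuc-expressing S16 cells treated with compounds for 15 min at room temperature, then Nano-Glo substrate added; luminescence read after 5 min. Percent inhibition versus no-enzyme and DMSO controls fitted to 4-parameter Hill equation.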"}, "[4]": {"experiment": "Primary redox qHTS assay for identification of artifact compounds. (AID 1845223)", "method_in_brief": "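Amplex Red (25 uM) and HRP (250 mU/mL) in HBSS, with compounds for 15 min, then 250 uM DTT for 30 min, room temperature, dark. Fluorescence 525/598 nm read; normalized to DMSO and 10 uM DA3003; Hill fit.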"}}, "note": "Values without a mark were called inactive. Records with an inconclusive call do not appear. Entries that show only a call come without a potency. The source made the active and inactive calls. The call rests on the fitted dose curve; in most records, active means well fitted curve in the direction sought with a large enough effect; inconclusive means small, poorly fitted or top-dose-only effect, or another doubt; inactive means no such curve, though single readings can be large; an effect the other way counts as inactive or inconclusive."}
{"smiles": "C[C@@H]1O[C@@H](O[C@H]2[C@H](OC(=O)[C@]34CCC(C)(C)C[C@H]3C3=CCC5[C@@]6(C)C[C@H](O)[C@H](O[C@@H]7O[C@H](CO)[C@@H](O)[C@H](O)[C@H]7O)[C@@](C)(CO)C6[C@H](O)C[C@@]5(C)[C@]3(C)CC4)OC[C@H](O)[C@@H]2O)[C@H](O)[C@H](O)[C@H]1O[C@@H]1OC[C@@H](O)[C@H](O[C@@H]2OC[C@](O)(CO)[C@H]2O)[C@H]1O", "note": "(some centres not stated)", "values": [{"measurement": "activity change, negative = inhibition", "setting": "[1]", "result": "1.22% [at 11.6 µM]"}, {"measurement": "activity change, negative = thiol reactive", "setting": "[2]", "result": "350% [at 11.5 µM]"}, {"measurement": "activity, negative = inhibition", "setting": "[3]", "result": "0% [at 11.6 µM]"}, {"measurement": "redox activity (% of DA3003)", "setting": "[4]", "result": "8.55% [at 11.5 µM]"}]}
{"smiles": "COc1ccc(C(O)C(C)OC2OC(CO)C(O)C(O)C2O)cc1", "note": "(configuration not stated)", "values": [{"measurement": "Potency", "setting": "[1]", "result": "inactive"}, {"measurement": "Potency", "setting": "[3]", "result": "inactive"}, {"measurement": "Potency", "setting": "[4]", "result": "inactive"}]}
{"smiles": "Cn1c2ccc(F)cc2c2c(C(=O)N3CCCC3)cn(-c3ccccc3)c(=O)c21", "values": [{"measurement": "Potency", "setting": "[1]", "result": "inactive"}, {"measurement": "Potency", "setting": "[2]", "result": "inactive"}, {"measurement": "Potency", "setting": "[3]", "result": "inactive"}, {"measurement": "Potency", "setting": "[4]", "result": "inactive"}]}
{"smiles": "CS(=O)(=O)c1ccc(-c2nnc(/C=C/c3nnc(-c4ccc(C#N)cc4)o3)n2-c2ccccc2Cl)nc1", "values": [{"measurement": "Potency", "setting": "[1]", "result": "inactive"}, {"measurement": "Potency", "setting": "[2]", "result": "inactive"}, {"measurement": "Potency", "setting": "[3]", "result": "12 µM (active)"}, {"measurement": "Potency", "setting": "[4]", "result": "inactive"}]}
{"smiles": "C=C(C)C(=O)O[C@H]1CC2=CC(C/C(C)=C\\[C@H]3OC(=O)C(=C)[C@H]13)OC2=O", "note": "(some centres not stated)", "values": [{"measurement": "Potency", "setting": "[1]", "result": "inactive"}, {"measurement": "Potency", "setting": "[2]", "result": "inactive"}, {"measurement": "Potency", "setting": "[3]", "result": "inactive"}, {"measurement": "Potency", "setting": "[4]", "result": "inactive"}]}
{"smiles": "CO/N=C(/C(=O)N[C@@H]1C(=O)N2C(C(=O)O)=C(Cn3ccc(=N)n3CCO)CS[C@H]12)c1csc(N)n1", "values": [{"measurement": "Potency", "setting": "[1]", "result": "inactive"}, {"measurement": "Potency", "setting": "[3]", "result": "inactive"}, {"measurement": "Potency", "setting": "[4]", "result": "inactive"}]}
{"smiles": "O=C(c1ccc(/C=C/c2n[nH]c3ccccc23)cc1)N1CCNCC1", "values": [{"measurement": "Potency", "setting": "[2]", "result": "inactive"}, {"measurement": "Potency", "setting": "[3]", "result": "inactive"}, {"measurement": "Potency", "setting": "[4]", "result": "inactive"}]}
{"smiles": "CC(C)c1cccc2c(-c3ccccc3)cc(-c3ccc(-c4ccc(C(=O)O)cc4)[nH]3)nc12", "values": [{"measurement": "Potency", "setting": "[1]", "result": "inactive"}, {"measurement": "Potency", "setting": "[3]", "result": "inactive"}, {"measurement": "Potency", "setting": "[4]", "result": "inactive"}]}
{"smiles": "CNC(=S)NS(=O)(=O)c1cc(CCNC(=O)c2cc(Cl)ccc2OC)ccc1OC", "values": [{"measurement": "Potency", "setting": "[1]", "result": "inactive"}, {"measurement": "Potency", "setting": "[2]", "result": "inactive"}, {"measurement": "Potency", "setting": "[4]", "result": "inactive"}]}
{"smiles": "CC1=C(C(=O)O)/C(=C\\CO[C@@H]2O[C@H](CO)[C@@H](O)[C@H](O)[C@H]2O)C(OC(=O)/C=C\\c2ccc(O)cc2)C1", "note": "(some centres not stated)", "values": [{"measurement": "Potency", "setting": "[1]", "result": "inactive"}, {"measurement": "Potency", "setting": "[2]", "result": "4.62 µM (active)"}, {"measurement": "Potency", "setting": "[3]", "result": "inactive"}, {"measurement": "Potency", "setting": "[4]", "result": "inactive"}]}
{"smiles": "Cc1cc(N(C)C)ccc1-c1nc2ccc(-c3nc4ccc(N5CCN(C)CC5)cc4[nH]3)cc2[nH]1", "values": [{"measurement": "Potency", "setting": "[2]", "result": "2.38 µM (active)"}, {"measurement": "Potency", "setting": "[3]", "result": "inactive"}]}
{"smiles": "CCc1c(C)nc2c(-c3cnn(-c4cc(CO)ccn4)c3)c[nH]n2c1=O", "values": [{"measurement": "Potency", "setting": "[1]", "result": "inactive"}, {"measurement": "Potency", "setting": "[4]", "result": "inactive"}]}
{"smiles": "CCC(C)/C=C(C)/C=C/c1cc2c(cn1)C(=O)C(C)(OC(C)=O)C(O)=C2Cl", "note": "(configuration not stated)", "values": [{"measurement": "Potency", "setting": "[2]", "result": "0.736 µM (active)"}, {"measurement": "Potency", "setting": "[3]", "result": "inactive"}]}
{"smiles": "COc1ccc(C2(O)c3ccccc3NC(=O)C2O)cc1", "note": "(configuration not stated)", "values": [{"measurement": "Potency", "setting": "[1]", "result": "inactive"}, {"measurement": "Potency", "setting": "[3]", "result": "inactive"}, {"measurement": "Potency", "setting": "[4]", "result": "inactive"}]}
{"smiles": "CC(O)/C=C/C1(O)C(C)C(O[C@@H]2O[C@H](CO)[C@@H](O)[C@H](O)[C@H]2O)C(O)CC1(C)C", "note": "(some centres not stated)", "values": [{"measurement": "Potency", "setting": "[1]", "result": "inactive"}, {"measurement": "Potency", "setting": "[3]", "result": "inactive"}, {"measurement": "Potency", "setting": "[4]", "result": "inactive"}]}
